Values without a mark were called inactive. Inconclusive results are not listed. Activity calls are given as the source filed them. Unless noted, the call rests on the fitted dose curve; in most records, active means well fitted curve in the direction sought with a large enough effect in the repeat runs; inconclusive means weak or mixed curves; inactive means no such curve, though single readings can be large; an effect the other way counts as inactive or inconclusive.

For eight molecules, Potency and outcome results are on record in PubChem BioAssay (Tox21).

The nature of experiment [1]: qHTS assay to identify small molecule antagonists of the androgen receptor (AR) signaling pathway using the MDA cell line in the presence of 0.5 nM R1881 - cell viability counter screen (AID 1259242). Further: nearly all actives have a fitted effect of over 45% in size. Further: potency means the concentration at half of the fitted maximal effect. The gist of the method:
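MDA-kb2 cells (MMTV-luciferase, AR/GR responsive) were treated with compounds plus 0.5 nM R1881 (final) for 16 hr at 37C, 0% CO2. Viability was then read in the same wells as live-cell protease fluorescence (CellTiter-Fluor, 30 min).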
Background: Quantitative high-throughput screening tests each substance at several concentrations.

The target in experiment [2] is Estrogen receptor (Homo sapiens) (UniProt P03372). The experiment in a line: qHTS assay to identify small molecule antagonists of the estrogen receptor alpha (ER-alpha) signaling pathway using the BG1 cell line in the presence of 0.1 nM 17-beta-estradiol (AID 1259244). Further: nearly all actives have a fitted effect of over 50% in size. Further: potency means the concentration at half of the fitted maximal effect. The procedure, abridged:
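VM7Luc4E2 cells (endogenous full-length ER-alpha, 4×ERE-luciferase), kept 5 days in phenol red-free, charcoal-stripped FBS medium; 4,000 cells/well. Compounds added with 0.1 nM (final) 17beta-estradiol, 22 hr at 37C; luminescence read with ONE-Glo after 30 min.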

The nature of experiment [3]: qHTS assay to identify small molecule phospholipidosis (PLD) inducers (AID 1259344; active means well fitted curve in the direction sought with a large enough effect; an effect the other way counts as inactive or inconclusive). The gist of the method:
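HepG2 cells, 900/well, treated with compound plus LipidTOX Red for 24 h at 37 C; amiodarone positive and DMSO negative controls. Fixed with paraformaldehyde/Hoechst, then high-content imaging scored LipidTOX pit count and integrated intensity per well and per cell.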

Experiment [4] is described as follows: qHTS assay to identify small molecule HDAC inhibitors (AID 1259364). Further: top concentration of the series differs between compounds; nearly all actives have a fitted effect of over 45% in size. The gist of the method: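 Wild-type HCT-116 cells, plated overnight at 37 C, exposed to compounds 2 hr at 37 C; luminogenic HDAC-Glo substrate then added 30 min at room temperature. Luminescence reports relative endogenous class I/II HDAC activity.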
Experiment [5] is described as follows: qHTS assay to identify small molecule HDAC inhibitors - cell viability counter screen (AID 1259365). Further: series mostly up to about 92 µM; nearly all actives have a fitted effect of over 50% in size. The gist of the method: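 After overnight seeding at 1,500 cells per well, wild-type HCT-116 cultures took up compounds in DMSO for 2hr at 37 C. Viable cell content came from luminescence with CellTiter-Glo.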
Experiment [6] can be described thus: qHTS assay to identify small molecule agonists of the sonic hedgehog signaling (Shh) pathway - cell viability counter screen (AID 1259366). Further: nearly all actives have a fitted effect of over 50% in size. Further: potency means the concentration at half of the fitted maximal effect. The gist of the method:
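Same-well cytotoxicity read. Gli1-Luc reporter 3T3 cells; compounds 24hr, 37C/5% CO2; CellTiter-Fluor fluorescence.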

Experiment [7] in a line: qHTS assay to identify small molecule agonists of the sonic hedgehog signaling (Shh) pathway (AID 1259368; calls by dose curve; further: nearly all actives have a fitted effect of over 15% in size; further: potency means the concentration at half of the fitted maximal effect). The procedure, abridged:
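NIH/3T3-derived 3T3Gli1-Luc cells with stably integrated Gli1-driven firefly luciferase, 2,000 cells/well, compounds added after 4 hr. Incubated 24 hr at 37C, 5% CO2; luminescence read after 30 min with luciferase reagent at room temperature.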

Experiment [8] can be described thus: qHTS assay to identify small molecule antagonists of the sonic hedgehog signaling (Shh) pathway (AID 1259369; calls by dose curve; further: nearly all actives have a fitted effect of over 45% in size; further: potency means the concentration at half of the fitted maximal effect). The gist of the method: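 NIH/3T3-derived Gli1-Luc reporter cells plated 4 h, dosed with compound, then stimulated with conditioned medium for 24 h at 37 C. Firefly luciferase luminescence read after 30 min with detection reagent at room temperature.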

Experiment [9] addresses Estrogen receptor beta (Homo sapiens) (UniProt Q92731). The experiment in a line: qHTS assay to identify small molecule agonists of the estrogen receptor beta (ER-beta) signaling pathway (AID 1259377; active means well fitted activation curve with a large enough effect in the signal ratio in the repeat runs, not every such curve was filed as active; the % refers to the signal ratio). The gist of the method:
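Read-out: beta-lactamase FRET fluorescence. Cell line: ER-beta-UAS-bla HEK293T in 2% charcoal-stripped FBS. Exposure: 16 hr at 37C. Substrate step: 2 h at room temperature.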

The target is the same in experiment [10]. Description: qHTS assay to identify small molecule antagonists of the estrogen receptor beta (ER-beta) signaling pathway (AID 1259378; active means well fitted inhibition curve with a large enough effect in the signal ratio in the repeat runs, not every such curve was filed as active; the % refers to the signal ratio; further: potency means the concentration at half of the fitted maximal effect). The procedure, abridged: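 ER-beta-UAS-bla HEK293T cells in 2% charcoal-stripped FBS medium treated with compound plus 1nM final 17-beta-estradiol for 16 hr at 37C. Beta-lactamase reporter read by FRET substrate fluorescence after 2 hours at room temperature.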

Experiment [11] in a line: qHTS assay to identify small molecule agonists of the androgen receptor (AR) signaling pathway in the presence of an antagonist - cell viability counter screen (AID 1259379). Further: nearly all actives have a fitted effect of over 25% in size. Further: potency means the concentration at half of the fitted maximal effect. The gist of the method:
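MDA-kb2 cells (MMTV-luciferase, AR/GR), 3,000/well, 5 h attachment, then 3.0 µM nilutamide (final) and compounds at 15 concentrations. Viability by CellTiter-Fluor fluorescence after 16 h at 37 °C, 0% CO2, in the reporter wells.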

Experiment [12] can be described thus: qHTS assay to identify small molecule agonists of the estrogen receptor beta (ER-beta) signaling pathway - cell viability counter screen (AID 1259380). Further: nearly all actives have a fitted effect of over 30% in size. Further: potency means the concentration at half of the fitted maximal effect. The procedure, abridged: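 ER-beta-UAS-bla HEK293T cells in medium with 2% charcoal-stripped FBS, pre-incubated 6 hr, then treated 16 hr at 37C. Cytotoxicity read in the same wells by CellTiter-Glo luminescence after 30 min at room temperature.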

Experiment [13] in a line: qHTS assay to identify small molecule antagonists of the estrogen receptor beta (ER-beta) signaling pathway - cell viability counter screen (AID 1259382). Further: nearly all actives have a fitted effect of over 55% in size. Further: potency means the concentration at half of the fitted maximal effect. The gist of the method: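 ER-beta-UAS-bla HEK293T cells in 2% charcoal-stripped FBS medium, treated with compound plus 1 nM 17-beta-estradiol for 16 h at 37C. Viability read by CellTiter-Glo luminescence after 30 min at room temperature in the same wells.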

A short description of experiment [14]: qHTS assay to identify small molecule agonists or antagonists of the thyroid stimulating hormone receptor (TSHR) signaling pathway - wild type cell line counter screen (AID 1259384; calls by dose curve). The gist of the method: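 Wild-type Hek293 cells, 800/well, 18 h at 37C, then compound with Ro20-1724 for 30 min RT. cAMP by HTRF (cAMP-d2/anti-cAMP cryptate), 1 h RT, fluorescence read. 15 concentrations, triplicates.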

For experiment [15], the target named is Thyrotropin receptor (Homo sapiens) (UniProt P16473). The experiment in a line: qHTS assay to identify small molecule antagonists of the thyroid stimulating hormone receptor (TSHR) signaling pathway (AID 1259385; calls by dose curve; further: nearly all actives have a fitted effect of over 20% in size; further: potency means the concentration at half of the fitted maximal effect). The gist of the method: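 TSHR-HEK293 cells (800/well) plated 18 h, then compounds with Ro20-1724 and TSH at 1.5 ng/mL final, 30 min at room temperature. cAMP quantified by HTRF (cAMP-d2/anti-cAMP-cryptate, 1 h); 15 concentrations in triplicate.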
Sequence of Thyrotropin receptor (Homo sapiens) (P16473 whole entry, looked up): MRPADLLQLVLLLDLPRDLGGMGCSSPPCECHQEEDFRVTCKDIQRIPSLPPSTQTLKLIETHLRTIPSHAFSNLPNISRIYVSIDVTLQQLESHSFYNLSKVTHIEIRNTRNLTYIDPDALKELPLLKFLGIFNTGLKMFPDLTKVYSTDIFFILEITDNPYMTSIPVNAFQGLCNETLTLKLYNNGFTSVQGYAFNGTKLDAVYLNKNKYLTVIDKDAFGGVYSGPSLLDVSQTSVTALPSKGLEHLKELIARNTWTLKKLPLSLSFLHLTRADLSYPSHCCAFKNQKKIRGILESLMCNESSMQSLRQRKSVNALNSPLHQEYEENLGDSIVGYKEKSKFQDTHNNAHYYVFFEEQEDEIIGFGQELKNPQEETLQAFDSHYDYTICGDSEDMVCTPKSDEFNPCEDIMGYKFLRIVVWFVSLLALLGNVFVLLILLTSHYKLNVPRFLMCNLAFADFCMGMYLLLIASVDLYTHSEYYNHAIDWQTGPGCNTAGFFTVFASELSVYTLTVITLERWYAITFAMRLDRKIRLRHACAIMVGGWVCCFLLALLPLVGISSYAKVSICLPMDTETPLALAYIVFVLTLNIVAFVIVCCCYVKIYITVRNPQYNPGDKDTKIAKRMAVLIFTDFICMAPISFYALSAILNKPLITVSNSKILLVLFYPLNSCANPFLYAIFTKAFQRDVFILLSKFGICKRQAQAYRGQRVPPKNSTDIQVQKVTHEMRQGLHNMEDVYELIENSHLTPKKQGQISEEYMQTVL

Experiment [16] deals with Androgen receptor (Homo sapiens) (UniProt P10275). The experiment in a line: qHTS assay to identify small molecule antagonists of the androgen receptor (AR) signaling pathway using the MDA cell line in the presence of 0.5 nM R1881 (AID 1259243). Further: nearly all actives have a fitted effect of over 50% in size. Further: potency means the concentration at half of the fitted maximal effect. The procedure, abridged:
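MDA-kb2 cells (MMTV-luciferase, responsive to AR and GR) at 3,000/well, rested 5 h at 37C, 0% CO2, then given compounds plus 0.5 nM R1881 (final) for 16 hr. Luciferase read with ONE-Glo after 30 min at room temperature.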

Experiment [17] in a line: qHTS assay to identify small molecule antagonists of the sonic hedgehog signaling (Shh) pathway - cell viability counter screen (AID 1259367). Further: nearly all actives have a fitted effect of over 55% in size. Further: potency means the concentration at half of the fitted maximal effect. The gist of the method: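 NIH/3T3-derived Gli1-Luc reporter cells, 2,000/well, plated 4 hr before compound addition, then stimulated with conditioned medium for 24 hr at 37C. Viability measured in the same wells by CellTiter-Fluor fluorescence, reagent added at 23 hr for 1 hr.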

Experiment [18] concerns the target Androgen receptor (Homo sapiens) (UniProt P10275). Description: qHTS assay to identify small molecule agonists of the androgen receptor (AR) signaling pathway in the presence of an antagonist (AID 1259381; calls by dose curve; further: nearly all actives have a fitted effect of over 15% in size). The procedure, abridged:
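MDA-kb2 cells carrying MMTV-luciferase (AR/GR responsive), 3,000 cells/well, co-treated with 3.0 uM nilutamide final. Compounds at 15 concentrations, 16 hr at 37C without CO2. Luciferase luminescence read after 30 min with ONE-Glo.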

The nature of experiment [19]: qHTS assay to identify small molecule agonists of the estrogen receptor alpha (ER-alpha) signaling pathway in the presence of an antagonist - cell viability counter screen (AID 1259386).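 Further: series mostly up to about 92 µM; cells exposed to compounds for 22 h at 37 °C before the viability read; nearly all actives have a fitted effect of over 30% in size.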 The gist of the method:
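Cell viability in VM7Luc4E2 cells (endogenous full-length ER-alpha) measured by CellTiter-Fluor fluorescence in the same wells as the luciferase screen. Cells pre-cultured 5 days in charcoal-stripped serum, then treated 22 h with compounds at 15 concentrations plus 10.0nM ICI-182,780.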

For experiment [20], the target named is Estrogen receptor (Homo sapiens) (UniProt P03372). The experiment in a line: qHTS assay to identify small molecule agonists of the estrogen receptor alpha (ER-alpha) signaling pathway in the presence of an antagonist (AID 1259383; calls by dose curve; further: top concentration of the series differs between compounds; nearly all actives have a fitted effect of over 15% in size). The procedure, abridged: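 VM7Luc4E2 cells express endogenous full-length ER-alpha with an ERE-luciferase reporter and were hormone-deprived for 5 days. Compounds at 15 concentrations were added with 10.0nM ICI-182,780 for 22hr at 37C. Luminescence was read with ONE-Glo.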
Sequence of Estrogen receptor (Homo sapiens) (P03372 whole entry, looked up): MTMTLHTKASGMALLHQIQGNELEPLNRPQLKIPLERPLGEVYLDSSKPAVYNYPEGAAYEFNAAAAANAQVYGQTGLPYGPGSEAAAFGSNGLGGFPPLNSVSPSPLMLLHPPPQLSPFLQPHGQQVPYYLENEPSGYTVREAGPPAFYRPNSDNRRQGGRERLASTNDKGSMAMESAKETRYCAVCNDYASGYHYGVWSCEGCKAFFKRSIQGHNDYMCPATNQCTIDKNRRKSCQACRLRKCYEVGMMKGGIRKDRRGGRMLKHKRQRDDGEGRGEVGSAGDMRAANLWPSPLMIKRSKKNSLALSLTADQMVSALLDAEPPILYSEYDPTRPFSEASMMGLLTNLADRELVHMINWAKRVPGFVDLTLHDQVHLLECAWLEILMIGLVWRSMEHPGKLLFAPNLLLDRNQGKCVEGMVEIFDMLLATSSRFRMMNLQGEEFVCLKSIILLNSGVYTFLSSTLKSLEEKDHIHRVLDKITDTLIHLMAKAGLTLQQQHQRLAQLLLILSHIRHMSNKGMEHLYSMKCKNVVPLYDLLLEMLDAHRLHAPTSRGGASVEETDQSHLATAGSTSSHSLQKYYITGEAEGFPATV

Sequence of Estrogen receptor beta (Homo sapiens) (Q92731 whole entry, looked up): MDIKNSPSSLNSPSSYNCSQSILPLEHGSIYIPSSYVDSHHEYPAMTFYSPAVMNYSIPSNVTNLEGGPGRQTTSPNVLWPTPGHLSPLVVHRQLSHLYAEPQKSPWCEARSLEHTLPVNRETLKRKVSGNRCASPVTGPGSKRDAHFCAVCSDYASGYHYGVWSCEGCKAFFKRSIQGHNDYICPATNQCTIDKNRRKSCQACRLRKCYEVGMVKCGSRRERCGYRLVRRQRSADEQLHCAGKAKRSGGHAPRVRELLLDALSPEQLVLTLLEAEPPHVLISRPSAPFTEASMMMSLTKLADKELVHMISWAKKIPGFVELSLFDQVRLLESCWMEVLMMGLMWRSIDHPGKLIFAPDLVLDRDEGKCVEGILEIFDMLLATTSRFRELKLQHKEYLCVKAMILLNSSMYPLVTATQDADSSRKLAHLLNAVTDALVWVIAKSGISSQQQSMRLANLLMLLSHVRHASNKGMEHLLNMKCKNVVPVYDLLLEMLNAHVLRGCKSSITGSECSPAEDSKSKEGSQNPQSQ
Sequence of Androgen receptor (Homo sapiens) (P10275 whole entry, looked up): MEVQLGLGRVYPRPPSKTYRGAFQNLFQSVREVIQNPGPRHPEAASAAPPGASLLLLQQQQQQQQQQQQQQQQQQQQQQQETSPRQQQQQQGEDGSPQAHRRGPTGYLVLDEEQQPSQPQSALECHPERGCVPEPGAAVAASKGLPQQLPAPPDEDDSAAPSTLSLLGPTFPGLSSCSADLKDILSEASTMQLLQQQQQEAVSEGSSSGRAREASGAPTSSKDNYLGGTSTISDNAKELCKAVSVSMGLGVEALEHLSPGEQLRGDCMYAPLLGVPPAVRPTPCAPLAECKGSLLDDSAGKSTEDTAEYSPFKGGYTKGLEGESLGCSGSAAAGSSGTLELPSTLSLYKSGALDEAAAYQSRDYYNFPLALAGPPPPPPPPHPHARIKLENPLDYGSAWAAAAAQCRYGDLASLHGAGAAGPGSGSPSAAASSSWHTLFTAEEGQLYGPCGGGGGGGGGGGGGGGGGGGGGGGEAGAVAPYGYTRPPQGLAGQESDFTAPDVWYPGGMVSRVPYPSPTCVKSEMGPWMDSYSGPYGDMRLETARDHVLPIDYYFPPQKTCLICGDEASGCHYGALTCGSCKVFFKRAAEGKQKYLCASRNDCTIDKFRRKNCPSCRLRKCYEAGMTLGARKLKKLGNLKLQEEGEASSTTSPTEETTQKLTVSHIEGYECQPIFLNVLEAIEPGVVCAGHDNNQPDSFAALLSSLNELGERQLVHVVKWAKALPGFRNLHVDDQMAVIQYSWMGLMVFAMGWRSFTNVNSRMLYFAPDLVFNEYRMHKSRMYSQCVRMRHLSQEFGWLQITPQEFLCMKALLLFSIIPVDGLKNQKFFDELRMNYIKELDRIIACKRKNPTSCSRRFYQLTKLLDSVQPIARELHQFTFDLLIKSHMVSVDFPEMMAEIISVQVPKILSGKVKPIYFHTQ

Turning to `O=C(Nc1ccc(Cl)cc1)Nc1ccc(Cl)c(C(F)(F)F)c1`, the Potency in experiment [1] is 11.9 µM (active); in experiment [2], 9.44 µM (active); in experiment [8], 7.5 µM (active); in [10], 7.5 µM (active); in experiment [11], 11.9 µM (active); in experiment [12], 13.3 µM (active). The Potency is 13.3 µM (active) in experiment [13] and 26.6 µM (active) in [15]. Besides, the Potency result in experiment [3], in experiment [4], in [5], in experiment [6], in experiment [7] and in experiment [9] was “inactive” throughout. The outcome in experiment [14] was inactive.
For `CC1(C)C(=O)N(Br)C(=O)N1Br`, the Potency entry in experiment [1], in experiment [16], in experiment [4], in experiment [5], in [6] and in experiment [17] was “inactive” in each case. In addition, the Potency result in [7], in experiment [8], in experiment [10], in [11], in [12] and in [18] was “inactive” each time. Besides, the Potency result in experiment [13], in experiment [15] and in [19] was “inactive” throughout. In addition, in [14], the molecule was classed as inactive.
For the molecule `O=C[C@H](O)[C@H](O)[C@H](O)CO`, the Potency entry in experiment [1], in experiment [16], in experiment [4], in experiment [5], in experiment [6] and in experiment [17] was “inactive” throughout. For the same molecule, the Potency entry in experiment [7], in experiment [8], in [9], in [11], in [12] and in experiment [13] was “inactive” throughout. The Potency entry in [15] and in [19] was “inactive” each time. Further, the result in experiment [14] was inactive.
For `Cc1oc(-c2ccccc2)nc1CCOc1ccc(C[C@H](Nc2ccccc2C(=O)c2ccccc2)C(=O)O)cc1`, the Potency result in experiment [1], in [16], in experiment [2], in [4], in experiment [7] and in experiment [15] was “inactive” each time. For the same molecule, the Potency in experiment [6] is 43.3 µM (active); in [10], 27.3 µM (active); in experiment [11] it was 54.5 µM (active); in experiment [12] it was 27.3 µM (active); in experiment [13], 24.3 µM (active). In addition, the molecule was classed as inactive in [14].
Turning to `C=CC(C)(CCC=C(C)C)OC(=O)/C=C/c1ccccc1` (stereo not drawn), the Potency result in experiment [1], in experiment [16], in experiment [2], in experiment [4], in experiment [6] and in experiment [7] was “inactive” each time. The Potency result in [9], in [10], in experiment [11], in experiment [12], in experiment [18] and in experiment [13] was “inactive” in each case. The Potency result in experiment [20] and in experiment [19] was “inactive” throughout. For the same molecule, the molecule was called inactive in experiment [14].
In the case of `CN(C)c1ccc(N=NS(=O)(=O)O)cc1`, the Potency in experiment [1] was 27.3 µM (active); in experiment [16] it was 22.9 µM (active); in experiment [7] it was 16.2 µM (active); in [8], 12.2 µM (active); in [11], 16.2 µM (active). The Potency entry in experiment [3], in experiment [5], in experiment [6] and in experiment [18] was “inactive” each time.
As to `CCOC(=O)C1=C(C)NC(C)=C(C(=O)OCC)C1c1ccccc1/C=C/C(=O)OC(C)(C)C`, the Potency result in [1], in experiment [3], in [4], in experiment [5], in experiment [7] and in experiment [10] was “inactive” in each case. In addition, the Potency entry in experiment [13], in experiment [20] and in experiment [15] was “inactive” each time. Moreover, the Potency in experiment [16] is 23.7 µM (active); in experiment [17], 29.8 µM (active); in experiment [8], 29.8 µM (active); in [12] it was 23.7 µM (active). Further, the molecule was classed as inactive in experiment [14].
Regarding `CCCCOCC`, the Potency entry in [1], in experiment [16], in [4], in [5], in experiment [6] and in experiment [17] was “inactive” each time. Also, the Potency entry in [7], in experiment [8], in experiment [9], in experiment [10], in experiment [11] and in experiment [12] was “inactive” throughout. Further, the Potency result in [18], in experiment [13], in [15] and in experiment [19] was “inactive” throughout. In [14], the molecule was called inactive.
